± gives the standard deviation of the averaged measurements. About 5,400 targets were measured; listed, in parts, are those with the largest changes and a random draw of the rest.

Compound in the test: Nc1nc2c(ncn2[C@@H]2O[C@H](COP(=O)(O)OP(=O)(O)OP(=O)(O)O)[C@@H](O)[C@H]2O)c(=O)[nH]1 [guanosine triphosphate]
Description: NP40-soluble protein abundance relative to vehicle (solubility fold change) (ratio); higher = more soluble protein in presence of GTP. In a few lines:
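Crude Jurkat lysate, prepared by Dounce homogenisation, was exposed to eight concentrations from 0.1 to 10 mM for 10 min at room temperature and then 3 min at 37 °C. Solubilisation used 0.8% NP40 with benzonase for 60 min at 4 °C, followed by ultracentrifugation and TMT labelling of the supernatant for LC-MS/MS. After vsn normalisation of intensities, each value is the fold change against the detergent-processed vehicle within each replicate, across three independent experiments.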

Sequence of UniProt Q7Z7K6 (Q7Z7K6 whole entry): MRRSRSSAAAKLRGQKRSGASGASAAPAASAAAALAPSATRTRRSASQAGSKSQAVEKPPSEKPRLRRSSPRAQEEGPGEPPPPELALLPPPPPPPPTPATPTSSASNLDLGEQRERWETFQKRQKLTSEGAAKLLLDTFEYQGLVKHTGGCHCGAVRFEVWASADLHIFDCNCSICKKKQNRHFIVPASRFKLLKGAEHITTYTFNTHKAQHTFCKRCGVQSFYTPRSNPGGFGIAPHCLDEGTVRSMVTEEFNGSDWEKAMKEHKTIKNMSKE
Sequence of UniProt Q16630 (Q16630 whole entry): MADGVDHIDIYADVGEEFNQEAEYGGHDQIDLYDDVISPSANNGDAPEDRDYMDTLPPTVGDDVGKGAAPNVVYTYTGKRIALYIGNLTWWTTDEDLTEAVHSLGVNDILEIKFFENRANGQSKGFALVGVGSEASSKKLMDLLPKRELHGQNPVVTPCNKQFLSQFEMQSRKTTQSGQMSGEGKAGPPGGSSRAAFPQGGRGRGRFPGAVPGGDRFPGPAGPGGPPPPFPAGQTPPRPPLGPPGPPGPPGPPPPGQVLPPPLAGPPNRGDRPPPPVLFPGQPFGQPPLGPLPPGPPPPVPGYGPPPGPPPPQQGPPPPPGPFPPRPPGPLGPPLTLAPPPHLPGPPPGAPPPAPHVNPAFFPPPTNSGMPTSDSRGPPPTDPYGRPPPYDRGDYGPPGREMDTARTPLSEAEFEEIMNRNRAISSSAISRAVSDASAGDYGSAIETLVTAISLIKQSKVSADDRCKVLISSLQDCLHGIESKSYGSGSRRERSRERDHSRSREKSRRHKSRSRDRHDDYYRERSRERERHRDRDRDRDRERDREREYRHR
Sequence of UniProt Q63HQ0 (Q63HQ0 whole entry): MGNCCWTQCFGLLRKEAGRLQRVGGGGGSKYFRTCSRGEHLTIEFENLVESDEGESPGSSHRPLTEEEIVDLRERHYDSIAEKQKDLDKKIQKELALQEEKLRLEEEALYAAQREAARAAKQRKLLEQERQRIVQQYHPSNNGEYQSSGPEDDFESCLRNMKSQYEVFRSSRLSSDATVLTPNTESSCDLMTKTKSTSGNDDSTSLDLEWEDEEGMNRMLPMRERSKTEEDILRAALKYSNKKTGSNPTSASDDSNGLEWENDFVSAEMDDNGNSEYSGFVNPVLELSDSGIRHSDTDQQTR
Sequence of UniProt Q8WUX9 (Q8WUX9 whole entry): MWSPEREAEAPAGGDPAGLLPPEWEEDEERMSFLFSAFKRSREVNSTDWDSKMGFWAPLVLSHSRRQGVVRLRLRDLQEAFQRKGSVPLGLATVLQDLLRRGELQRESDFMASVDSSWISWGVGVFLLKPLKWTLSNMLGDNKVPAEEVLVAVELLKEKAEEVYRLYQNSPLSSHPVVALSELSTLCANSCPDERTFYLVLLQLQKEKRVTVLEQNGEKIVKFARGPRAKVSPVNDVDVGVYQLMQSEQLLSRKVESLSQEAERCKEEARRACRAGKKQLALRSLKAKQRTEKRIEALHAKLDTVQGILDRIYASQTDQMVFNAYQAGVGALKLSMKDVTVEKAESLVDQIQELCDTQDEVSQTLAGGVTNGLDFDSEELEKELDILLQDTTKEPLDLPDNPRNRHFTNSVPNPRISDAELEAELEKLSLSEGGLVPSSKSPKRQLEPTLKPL
Sequence of UniProt Q14152 (Q14152 whole entry): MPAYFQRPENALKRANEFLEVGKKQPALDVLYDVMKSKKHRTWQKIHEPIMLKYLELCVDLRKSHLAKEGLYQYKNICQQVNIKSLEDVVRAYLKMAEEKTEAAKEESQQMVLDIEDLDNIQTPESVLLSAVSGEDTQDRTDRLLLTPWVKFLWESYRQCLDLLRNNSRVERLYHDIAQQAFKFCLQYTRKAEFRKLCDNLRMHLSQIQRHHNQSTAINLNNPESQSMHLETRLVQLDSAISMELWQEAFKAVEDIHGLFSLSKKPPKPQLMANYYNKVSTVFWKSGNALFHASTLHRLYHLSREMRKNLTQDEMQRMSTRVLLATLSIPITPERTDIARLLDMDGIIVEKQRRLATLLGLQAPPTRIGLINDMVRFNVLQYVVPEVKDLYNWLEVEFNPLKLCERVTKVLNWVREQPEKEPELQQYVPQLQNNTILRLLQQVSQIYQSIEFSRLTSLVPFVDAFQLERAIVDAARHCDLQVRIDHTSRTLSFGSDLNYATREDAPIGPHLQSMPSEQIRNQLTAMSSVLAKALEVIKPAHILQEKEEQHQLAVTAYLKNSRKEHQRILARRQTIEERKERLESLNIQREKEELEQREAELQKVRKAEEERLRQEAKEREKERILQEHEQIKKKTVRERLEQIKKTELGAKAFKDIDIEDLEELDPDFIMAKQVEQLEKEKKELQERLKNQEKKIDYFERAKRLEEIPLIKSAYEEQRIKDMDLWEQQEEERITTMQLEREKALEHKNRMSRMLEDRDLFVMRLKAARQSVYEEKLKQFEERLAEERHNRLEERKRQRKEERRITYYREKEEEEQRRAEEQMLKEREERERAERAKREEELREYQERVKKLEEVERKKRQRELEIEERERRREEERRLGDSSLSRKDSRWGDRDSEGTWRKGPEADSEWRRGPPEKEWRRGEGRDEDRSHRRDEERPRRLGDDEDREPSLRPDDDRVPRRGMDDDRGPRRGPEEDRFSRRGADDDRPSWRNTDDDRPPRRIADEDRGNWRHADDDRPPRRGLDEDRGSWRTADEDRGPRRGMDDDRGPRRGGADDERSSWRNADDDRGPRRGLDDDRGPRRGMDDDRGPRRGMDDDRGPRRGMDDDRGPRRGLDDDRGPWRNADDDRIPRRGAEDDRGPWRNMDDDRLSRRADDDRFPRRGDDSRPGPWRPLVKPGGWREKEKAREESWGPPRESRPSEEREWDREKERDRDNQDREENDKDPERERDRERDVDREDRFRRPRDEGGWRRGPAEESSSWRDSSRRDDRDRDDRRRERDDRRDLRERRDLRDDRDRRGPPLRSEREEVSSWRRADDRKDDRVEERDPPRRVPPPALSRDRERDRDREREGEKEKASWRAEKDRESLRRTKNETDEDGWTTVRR
Sequence of UniProt Q8WUF8 (Q8WUF8 whole entry): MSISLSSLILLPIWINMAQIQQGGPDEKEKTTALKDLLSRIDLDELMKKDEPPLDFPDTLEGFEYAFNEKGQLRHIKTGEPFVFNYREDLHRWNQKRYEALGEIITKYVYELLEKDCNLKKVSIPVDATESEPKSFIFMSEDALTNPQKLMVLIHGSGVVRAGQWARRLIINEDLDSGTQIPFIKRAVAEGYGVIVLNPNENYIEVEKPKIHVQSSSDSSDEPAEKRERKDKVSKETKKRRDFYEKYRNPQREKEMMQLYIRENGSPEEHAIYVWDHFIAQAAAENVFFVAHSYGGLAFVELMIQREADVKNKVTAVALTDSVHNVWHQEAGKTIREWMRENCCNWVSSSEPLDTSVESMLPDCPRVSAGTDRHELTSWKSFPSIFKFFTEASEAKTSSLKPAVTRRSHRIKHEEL
Sequence of UniProt P84090 (P84090 whole entry, looked up): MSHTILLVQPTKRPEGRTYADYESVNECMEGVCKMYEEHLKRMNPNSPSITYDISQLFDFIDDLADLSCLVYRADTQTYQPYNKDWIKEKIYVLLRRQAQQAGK
Sequence of UniProt Q8WUM4 (Q8WUM4 whole entry): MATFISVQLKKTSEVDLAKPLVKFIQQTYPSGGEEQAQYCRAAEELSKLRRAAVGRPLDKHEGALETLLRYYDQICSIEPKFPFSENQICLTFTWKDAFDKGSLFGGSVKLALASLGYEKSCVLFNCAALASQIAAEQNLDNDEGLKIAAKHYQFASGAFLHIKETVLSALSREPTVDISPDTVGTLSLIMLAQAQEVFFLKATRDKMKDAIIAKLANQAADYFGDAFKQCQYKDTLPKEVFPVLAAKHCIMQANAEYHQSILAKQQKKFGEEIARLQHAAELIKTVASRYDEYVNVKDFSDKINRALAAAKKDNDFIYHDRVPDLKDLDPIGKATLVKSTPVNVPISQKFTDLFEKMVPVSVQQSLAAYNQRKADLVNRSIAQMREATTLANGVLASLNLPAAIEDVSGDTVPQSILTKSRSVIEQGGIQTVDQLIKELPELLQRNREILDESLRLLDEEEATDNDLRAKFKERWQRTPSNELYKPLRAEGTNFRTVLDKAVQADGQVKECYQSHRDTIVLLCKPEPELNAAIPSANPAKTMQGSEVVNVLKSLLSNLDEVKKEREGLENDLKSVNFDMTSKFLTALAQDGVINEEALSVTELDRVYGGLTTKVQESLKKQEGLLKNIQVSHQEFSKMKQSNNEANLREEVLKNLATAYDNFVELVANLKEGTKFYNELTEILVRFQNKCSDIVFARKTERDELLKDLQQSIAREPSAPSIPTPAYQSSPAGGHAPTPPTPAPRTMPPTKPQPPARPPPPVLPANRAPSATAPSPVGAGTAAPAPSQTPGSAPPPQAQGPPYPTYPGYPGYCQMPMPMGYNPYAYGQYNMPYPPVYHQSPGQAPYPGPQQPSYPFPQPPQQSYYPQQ
Sequence of UniProt Q8TC12 (Q8TC12 whole entry): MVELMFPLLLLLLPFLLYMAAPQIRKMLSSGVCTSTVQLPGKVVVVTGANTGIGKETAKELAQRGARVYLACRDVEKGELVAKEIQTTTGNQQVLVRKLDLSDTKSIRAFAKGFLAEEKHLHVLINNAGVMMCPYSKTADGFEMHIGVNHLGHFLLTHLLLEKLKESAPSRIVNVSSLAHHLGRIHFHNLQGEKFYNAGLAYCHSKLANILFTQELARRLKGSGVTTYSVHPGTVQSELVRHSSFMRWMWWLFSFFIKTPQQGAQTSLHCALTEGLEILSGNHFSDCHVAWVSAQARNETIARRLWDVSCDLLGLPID

Turning to PDCD6IP (UniProt Q8WUM4), the NP40-soluble protein abundance (concentration: 0.1mM) stood at 0.945 ± 0.046; the NP40-soluble protein abundance (concentration: 0.5mM) stood at 0.957 ± 0.053; the NP40-soluble protein abundance (concentration: 1mM) is 0.943 ± 0.061; the NP40-soluble protein abundance (concentration: 2mM) stood at 0.889 ± 0.075; the NP40-soluble protein abundance (concentration: 4mM) is 0.873 ± 0.084; the NP40-soluble protein abundance (concentration: 6mM) was determined as 0.895 ± 0.064. Further, the NP40-soluble protein abundance was found to be 0.904 ± 0.053 (concentration: 8mM) and 0.883 ± 0.07 (concentration: 10mM).

With UniProt Q8WUF8|Q8WUF8-3, the NP40-soluble protein abundance (concentration: 0.1mM) turned out to be 1.03 ± 0.14; the NP40-soluble protein abundance (concentration: 0.5mM) amounted to 1.03 ± 0.051; the NP40-soluble protein abundance (concentration: 1mM) is 0.978 ± 0.14; the NP40-soluble protein abundance (concentration: 2mM) came out at 1 ± 0.044; the NP40-soluble protein abundance (concentration: 4mM) was determined as 0.966 ± 0.028; the NP40-soluble protein abundance (concentration: 6mM) worked out at 1.01 ± 0.014. The NP40-soluble protein abundance came out at 0.959 ± 0.021 (concentration: 8mM) and 0.99 ± 0.023 (concentration: 10mM).

In the case of FAM160B1 (UniProt Q5W0V3), the NP40-soluble protein abundance was found to be 1.03 ± 0.037 (concentration: 0.1mM); 1.03 ± 0.027 (concentration: 0.5mM); 0.964 ± 0.029 (concentration: 1mM); 0.959 ± 0.02 (concentration: 2mM); 0.9389 ± 0.0083 (concentration: 4mM); 0.922 ± 0.0022 (concentration: 6mM). For the same target, the NP40-soluble protein abundance by setting is: (concentration: 8mM) 0.91 ± 0.033; (concentration: 10mM) 0.894 ± 0.051.

With PSMD2 (UniProt Q13200), the NP40-soluble protein abundance was found to be 1.03 ± 0.077 (concentration: 0.1mM); 1.1 ± 0.11 (concentration: 0.5mM); 1.01 ± 0.13 (concentration: 1mM); 1.08 ± 0.19 (concentration: 2mM); 1.06 ± 0.17 (concentration: 4mM); 1.08 ± 0.2 (concentration: 6mM). Besides, the NP40-soluble protein abundance turned out to be 1.04 ± 0.16 (concentration: 8mM) and 1 ± 0.15 (concentration: 10mM).

With UniProt P84090, the NP40-soluble protein abundance (concentration: 0.1mM) turned out to be 1.06 ± 0.1; the NP40-soluble protein abundance (concentration: 0.5mM) was 1.02 ± 0.06; the NP40-soluble protein abundance (concentration: 1mM) came to 1.26 ± 0.18; the NP40-soluble protein abundance (concentration: 2mM) amounted to 1.34 ± 0.11; the NP40-soluble protein abundance (concentration: 4mM) was determined as 1.42 ± 0.16; the NP40-soluble protein abundance (concentration: 6mM) turned out to be 1.54 ± 0.1. The NP40-soluble protein abundance runs as follows: (concentration: 8mM) 1.65 ± 0.14; (concentration: 10mM) 1.95 ± 0.38.

In the case of CHMP7 (UniProt Q8WUX9), the NP40-soluble protein abundance runs as follows: (concentration: 0.1mM) 0.945 ± 0.058; (concentration: 0.5mM) 0.935 ± 0.087; (concentration: 1mM) 0.973 ± 0.085; (concentration: 2mM) 0.92 ± 0.11; (concentration: 4mM) 0.884 ± 0.074; (concentration: 6mM) 0.9 ± 0.045. For the same target, the NP40-soluble protein abundance (concentration: 8mM) turned out to be 0.912 ± 0.1 and the NP40-soluble protein abundance (concentration: 10mM) stood at 0.889 ± 0.084.

As for UniProt Q13642-1|Q13642-4|Q13642-5, the NP40-soluble protein abundance came out at 1.07 ± 0.16 (concentration: 0.1mM); 1.09 ± 0.17 (concentration: 0.5mM); 0.946 ± 0.13 (concentration: 1mM); 0.921 ± 0.14 (concentration: 2mM); 0.932 ± 0.12 (concentration: 4mM); 0.911 ± 0.12 (concentration: 6mM). The NP40-soluble protein abundance is, setting by setting: (concentration: 8mM) 0.952 ± 0.093; (concentration: 10mM) 0.915 ± 0.15.

As for UniProt Q16630|Q16630-2, the NP40-soluble protein abundance (concentration: 0.1mM) came to 1.16 ± 0.012; the NP40-soluble protein abundance (concentration: 0.5mM) was 1.64 ± 0.098; the NP40-soluble protein abundance (concentration: 1mM) came out at 1.95 ± 0.22; the NP40-soluble protein abundance (concentration: 2mM) was 2.23 ± 0.3; the NP40-soluble protein abundance (concentration: 4mM) came out at 2.49 ± 0.41; the NP40-soluble protein abundance (concentration: 6mM) is 2.58 ± 0.45. In addition, the NP40-soluble protein abundance is, setting by setting: (concentration: 8mM) 2.71 ± 0.58; (concentration: 10mM) 2.75 ± 0.56.

UniProt Q8N2K0|Q8N2K0-2: the NP40-soluble protein abundance was 1.09 ± 0.011 (concentration: 0.1mM); 1.04 ± 0.051 (concentration: 0.5mM); 1.01 ± 0.017 (concentration: 1mM); 1.017 ± 0.0025 (concentration: 2mM); 1.03 ± 0.015 (concentration: 4mM); 1.01 ± 0.023 (concentration: 6mM). For the same target, the NP40-soluble protein abundance runs as follows: (concentration: 8mM) 0.997 ± 0.031; (concentration: 10mM) 0.976 ± 0.034.

Turning to EIF3A (UniProt Q14152), the NP40-soluble protein abundance runs as follows: (concentration: 0.1mM) 1.05 ± 0.031; (concentration: 0.5mM) 1.08 ± 0.018; (concentration: 1mM) 1.09 ± 0.062; (concentration: 2mM) 1.18 ± 0.12; (concentration: 4mM) 1.38 ± 0.23; (concentration: 6mM) 1.53 ± 0.28. Moreover, the NP40-soluble protein abundance was 1.74 ± 0.34 (concentration: 8mM) and 1.94 ± 0.38 (concentration: 10mM).

Take UniProt Q63HQ0: the NP40-soluble protein abundance runs as follows: (concentration: 0.1mM) 0.923 ± 0.075; (concentration: 0.5mM) 0.935 ± 0.056; (concentration: 1mM) 0.951 ± 0.099; (concentration: 2mM) 0.911 ± 0.13; (concentration: 4mM) 1.02 ± 0.16; (concentration: 6mM) 0.961 ± 0.12. In addition, the NP40-soluble protein abundance was 0.952 ± 0.091 (concentration: 8mM) and 0.972 ± 0.11 (concentration: 10mM).

With UniProt Q13427|E9PG73, the NP40-soluble protein abundance is, setting by setting: (concentration: 0.1mM) 0.978 ± 0.092; (concentration: 0.5mM) 1.11 ± 0.12; (concentration: 1mM) 1.18 ± 0.13; (concentration: 2mM) 1.16 ± 0.098; (concentration: 4mM) 1.09 ± 0.13; (concentration: 6mM) 1.12 ± 0.12. The NP40-soluble protein abundance is 1.21 ± 0.18 (concentration: 8mM) and 1.2 ± 0.2 (concentration: 10mM).

Regarding UniProt Q14789|Q14789-2, the NP40-soluble protein abundance is, setting by setting: (concentration: 0.1mM) 1 ± 0.019; (concentration: 0.5mM) 0.984 ± 0.041; (concentration: 1mM) 1.02 ± 0.022; (concentration: 2mM) 0.989 ± 0.049; (concentration: 4mM) 0.993 ± 0.026; (concentration: 6mM) 1 ± 0.035. In addition, the NP40-soluble protein abundance reads like this: (concentration: 8mM) 1.02 ± 0.046; (concentration: 10mM) 1.01 ± 0.051.

UniProt Q7Z7K6|Q7Z7K6-3: the NP40-soluble protein abundance worked out at 1.09 ± 0.035 (concentration: 0.1mM); 1.08 ± 0.071 (concentration: 0.5mM); 1.16 ± 0.013 (concentration: 1mM); 1.37 ± 0.071 (concentration: 2mM); 1.69 ± 0.2 (concentration: 4mM); 2.01 ± 0.27 (concentration: 6mM). The NP40-soluble protein abundance is, setting by setting: (concentration: 8mM) 2.24 ± 0.32; (concentration: 10mM) 3.21 ± 0.43.

For RDH11 (UniProt Q8TC12), the NP40-soluble protein abundance reads like this: (concentration: 0.1mM) 1 ± 0.014; (concentration: 0.5mM) 0.985 ± 0.024; (concentration: 1mM) 0.911 ± 0.034; (concentration: 2mM) 0.895 ± 0.051; (concentration: 4mM) 0.867 ± 0.048; (concentration: 6mM) 0.88 ± 0.015. Moreover, the NP40-soluble protein abundance by setting is: (concentration: 8mM) 0.824 ± 0.084; (concentration: 10mM) 0.782 ± 0.082.

The values above are taken from the supplement of paper PMC6411743.
